A selection: hits, their analogues and other compounds. The true share with any hit is near 2.3%.
Mcl1 Noxa PPI: Mcl-1/Noxa interaction inhibition; inhibition, % at 21.7 µM; 1.5% of 220,000 active; TR-FRET Mcl-1/Noxa peptide binding, 2 h; Q07820;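 active = compounds that cut the protein-peptide binding signal by more than 50% relative to plate controls in a single-dose test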;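 note: His-tagged Mcl-1 with rhodamine Noxa BH3 peptide and terbium anti-His antibody; 0% = Mcl-1 plus Noxa peptide wells and 100% = peptide-only wells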
Target sequence (Q07820 whole entry, looked up): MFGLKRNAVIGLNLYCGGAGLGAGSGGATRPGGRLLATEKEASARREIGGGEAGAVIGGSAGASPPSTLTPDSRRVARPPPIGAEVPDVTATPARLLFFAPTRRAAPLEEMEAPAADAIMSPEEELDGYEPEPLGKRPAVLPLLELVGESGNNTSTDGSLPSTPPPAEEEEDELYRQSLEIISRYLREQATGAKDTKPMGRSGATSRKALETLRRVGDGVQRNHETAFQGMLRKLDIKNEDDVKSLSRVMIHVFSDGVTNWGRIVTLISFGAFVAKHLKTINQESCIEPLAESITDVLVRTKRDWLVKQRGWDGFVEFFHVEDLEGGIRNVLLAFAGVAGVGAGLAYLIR
GLD-1 RNA inh: GLD-1-TGE RNA interaction inhibition (C. elegans) | Q17339 | AID 2280 | inhibition, % at 5.96 µM | purified GLD-1 + fluorescein TGE RNA, fluorescence polarization | 0.44% of 320,000 active;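 active = percent inhibition above a per-plate cutoff, the plate mean of test compounds plus 3 SD, cut at about 30% in these data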;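 note: 0% = DMSO wells with GLD-1 and probe and 100% = wells lacking GLD-1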
Bim-Mcl-1: human Bim-Mcl-1 interaction inhibition. Q07820. Bead-based flow cytometry, Bim peptide-Mcl-1 binding. inhibition, % at 10 µM. 0.1% of 190,000 active. AID 1009; in the data active = inhibition above about 40%;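 note: 0% = no compound tracer wells and 100% = peptide blocker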
Bcl-xL primary: inhibitors of human Bcl-xL; Q07817; GST-Bcl-xL / FITC-Bim BH3 peptide fluorescence polarization; inhibition, % at 10.9 µM; AID 2129; 0.7% of 320,000 active;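 active = inhibition above the mean of all tested compounds plus 3 SD, cutoff set per campaign, cut at about 30% in these data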;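 note: 0% = DMSO wells and 100% = unlabeled Bim-BH3 peptide competitor; inhibitors lower millipolarization by displacing the labeled peptide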
Target sequence (Q07817 whole entry, looked up): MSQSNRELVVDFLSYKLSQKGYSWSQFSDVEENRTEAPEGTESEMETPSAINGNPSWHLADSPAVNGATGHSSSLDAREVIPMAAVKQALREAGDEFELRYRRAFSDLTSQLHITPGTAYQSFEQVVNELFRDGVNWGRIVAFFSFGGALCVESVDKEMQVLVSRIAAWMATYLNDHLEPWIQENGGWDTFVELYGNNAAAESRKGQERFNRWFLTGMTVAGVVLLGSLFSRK
Mcl1-Bid inh: Mcl-1/Bid interaction inhibition; Q07820; TR-FRET Mcl-1/Bid-Dy647 peptide binding, 1536-well; inhibition, % at 21.7 µM; 0.97% of 220,000 active;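 active = compounds that cut the binding signal by more than half at the single screening dose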;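 note: His-tagged Mcl-1 with europium anti-His antibody binding Bid BH3 peptide; 0% = Mcl-1 plus peptide wells and 100% = peptide-only wells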
MCL1 BIM primary: MCL1-BIM-BH3 interaction inhibition (human); GST-MCL1 / FITC-Bim-BH3 fluorescence polarization; Q07820; inhibition, % at 10.9 µM; 0.68% of 320,000 active;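 active = inhibition above the mean inhibition of all tested compounds plus 3 SD, set per campaign, cut at about 40% in these data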;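 note: 0% = DMSO wells and 100% = unlabeled Bim-BH3 peptide control; higher means more loss of mP so more displacement of Bim peptide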
GLD-1 TGE cf: confirmation of C. elegans GLD-1 TGE RNA binding inhibitors; inhibition, % at 5.96 µM; shares compounds with GLD-1 RNA inh; GLD-1/FL-TGE RNA fluorescence polarization, biochemical; AID 2459; 10% of 550 active;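 active = average inhibition across triplicates above the hit cutoff set in the primary screen, cut at about 32% in these data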;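 note: 0% = GLD-1 with RNA probe and DMSO and 100% = wells lacking GLD-1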
The depositor's hits bear a star; x = not tested or not shown.

SMILES	Mcl1 Noxa PPI	GLD-1 RNA inh	Bim-Mcl-1	Bcl-xL primary	Mcl1-Bid inh	MCL1 BIM primary	GLD-1 TGE cf
CC(=O)Oc1cccc2c1C(=O)c1c(OC(C)=O)cc(C(=O)O)cc1C2=O	21.4	51.9*	0.0	18.6	21.8	10.4	41.5*
CC(Oc1ccccc1)C(=O)N1CCC2(CC1)CC(=O)c1ccccc1O2 (stereo unspecified)	x	4.5	x	0.8	x	1.2	x
COc1ccc(/C=N/c2c(-c3ccco3)nc3ccccn23)cc1OC	35.3	57.0*	0.0	38.7*	-3.1	47.0*	56.6*
CC(C)c1ccc(NC(=O)c2cc(S(=O)(=O)N3CCCCC3)c[nH]2)cc1	x	2.4	x	2.0	x	5.8	x
CC1(C)CC(=O)C(C=Nc2ccc(O)c(N=CC3=C(O)CC(C)(C)CC3=O)c2)=C(O)C1	19.6	0.8	0.0	16.3	-32.4	17.0	x
c1ccc(CNc2c3ccccc3nc3ccccc23)cc1	x	-3.0	x	3.2	x	2.1	x
Cc1ccc(/C=C/c2nc3ccccc3[nH]2)o1	27.5	31.9*	0.0	40.3*	-24.0	34.0	2.8
CCC(C)Nc1nc(OC(C(F)(F)F)C(F)(F)F)nc(OC(C(F)(F)F)C(F)(F)F)n1 (stereo unspecified)	13.5	35.5*	2.0	-2.6	6.3	-0.7	-1.6
CC(Oc1c(Cl)cccc1Cl)C1=NCCN1 (stereo unspecified)	x	9.8	x	1.9	x	0.9	x
CC(=O)Nc1cccc(Oc2nc(-c3ccccn3)nc3ccccc23)c1	-10.9	31.2*	x	1.0	-7.8	-3.8	-3.3
C/C(Cc1ccccc1)=N\NC(=O)CNC(=O)c1ccc(Cl)cc1	-6.8	62.2*	x	4.6	-15.7	1.7	-5.2
CCSC1(SCC)N=C(N)C2(C#N)C(c3ccccc3)NC3=C(CCC3)C12C#N (stereo unspecified)	-1.0	49.8*	0.0	27.1	-54.1	25.7	-2.3
CCOC(=O)CC1=C(C(=O)OCC)C(c2ccc(OC)cc2OC)C(C#N)=C(N)O1 (stereo unspecified)	-1.0	34.7*	-3.0	39.4*	-80.7	42.6*	9.9
CNC(=O)c1cc(C(=O)c2ccc(C(F)(F)F)cc2)c[nH]1	x	0.9	x	3.1	x	5.4	x
O=C(Nc1ccccc1)Nc1ccc(Cl)nc1Cl	x	35.6*	x	-3.2	x	2.2	-3.7
COc1ccc(NC(=O)Cc2ccccc2)cn1	10.8	36.0*	1.0	37.5*	-33.4	40.4*	35.5*
O=C(Cc1cn(Cc2cccc(Cl)c2)c2ccccc12)N1CCCC1	16.5	53.8*	-2.0	2.7	-4.8	3.8	-5.4
CN(C)S(=O)(=O)c1ccc(C(=O)NNC(=O)C23CC4CC(CC(C4)C2)C3)cc1	x	2.6	x	x	x	x	x
COc1ccccc1N1CCN(/N=C/c2cccc(O)c2)CC1	2.8	-14.8	-1.0	0.7	-50.0	6.0	x
Cc1cc(CN2CCC(n3nccc3NC(=O)c3ccccc3C)CC2)n[nH]1	x	5.2	x	6.4	x	-0.5	x
Cc1cccc(NC(=O)N2CCC(C(=O)c3ccc(F)cc3)CC2)c1	x	-0.6	x	2.1	x	-1.9	x
Cc1cc(C)cc(N(CC(=O)Nc2ccc(Br)cc2)S(=O)(=O)c2c(C)[nH]c(=O)[nH]c2=O)c1	x	-1.0	x	6.9	x	6.8	x
CCOC(=O)C1=C(O)c2ccccc2C(=O)/C1=C\c1ccc(CC)cc1	84.6*	37.7*	0.0	24.1	51.9*	31.0	-3.3
Cc1ccc(C2C=C(c3ccccc3)Nc3ncnn32)cc1 (stereo unspecified)	x	32.6*	x	24.1	x	23.0	0.8
COc1ccccc1NS(=O)(=O)c1ccc2[nH]c(=S)oc2c1	x	-3.3	x	x	x	x	x
SMILES	Mcl1 Noxa PPI	GLD-1 RNA inh	Bim-Mcl-1	Bcl-xL primary	Mcl1-Bid inh	MCL1 BIM primary	GLD-1 TGE cf
COC(=O)c1ccc(Cn2nnc3c(=O)[nH]c(C4CCCN(S(=O)(=O)c5cccc(Cl)c5)C4)nc32)cc1 (stereo unspecified)	x	4.1	x	4.1	x	9.1	x
COc1cc(C(=O)NC(=S)Nc2ccc([N+](=O)[O-])cc2)cc(OC)c1OC	26.0	32.2*	-6.0	6.9	-8.9	12.3	-2.6
Clc1cccc(Cl)c1C1Nc2cccc3cccc(c23)N1	x	13.2	x	15.8	x	14.4	x
CCc1ccc(C2C(C#N)=C(N)C(C#N)(C#N)C3=CCC(C(C)(C)C)CC32)cc1 (stereo unspecified)	0.3	41.3*	-1.0	41.3*	-8.8	28.4	5.4
COc1ccc(OC)c(C(=O)N(C)C2CCCN(Cc3ccccc3F)C2)c1 (stereo unspecified)	x	39.2*	x	7.2	x	15.8	1.2
CCOC(=O)c1ccc(NC(=O)c2c(N)n(Cc3ccccc3)c(=O)[nH]c2=O)cc1	x	-6.3	x	2.2	x	7.6	x
COc1ccc2nc(N3CCCCC3)c(C#N)cc2c1	-7.0	45.9*	-2.0	32.3*	17.7	27.3	64.6*
COc1ccc(OC)c(NC(=S)N(CCc2c(C)[nH]c3ccccc23)Cc2cccs2)c1	12.3	2.4	0.0	-2.1	-17.0	0.0	x
CCOC(=O)C1CCCN(C(=O)c2ccc3c(c2)N(Cc2ccccc2)C(=O)c2ccccc2S3=O)C1 (stereo unspecified)	7.5	-4.4	1.0	0.2	4.7	4.5	x
CC(C)CCN(C)C1CCN(C(=O)Nc2c(F)cccc2F)CC1	1.9	35.0*	0.0	36.5*	-12.6	31.5	-4.2
NC(=O)C1Cc2ccccc2CN1S(=O)(=O)c1ccc(Cl)s1 (stereo unspecified)	x	-0.2	x	6.2	x	11.6	x
N#CCCN(C(=O)COC(=O)c1cc(S(=O)(=O)N2CCOCC2)ccc1Cl)c1ccc(F)cc1	x	4.0	x	-3.3	x	-1.9	x
O=C(CSc1nnc(Cc2cc(=O)[nH]c(=O)[nH]2)n1-c1ccc(Cl)cc1)NC1CCCC1	11.8	36.6*	-2.0	17.8	-20.4	26.9	18.3
CCOC(=O)CC1=C(C(=O)OCC)C(c2ccc(C)o2)C(C#N)=C(N)O1 (stereo unspecified)	13.3	34.0*	-1.0	37.3*	-45.2	31.4	6.9
COc1ccc(CNC(=O)Cc2csc(Nc3nc(=S)[nH]c4ccccc34)n2)cc1	-3.1	-3.5	0.0	3.6	33.9	2.9	x
COc1ccc(S(=O)(=O)N(CC(=O)NC2CC2)C2CCCCC2)cc1Cl	5.4	7.7	-2.0	7.7	-0.7	6.9	x
Cc1cc2cc(OCC(=O)O)ccc2n1C	19.4	39.3*	-2.0	22.4	-11.2	20.2	4.6
CCCCC(=O)Nc1ccc(NCc2ccc(C)s2)cc1	x	38.4*	x	1.0	x	-6.2	3.7
CCOC(=O)C1=C(COC(=O)/C=C/c2cccc(OC)c2OC)NC(=O)NC1C (stereo unspecified)	x	-7.5	x	3.9	x	3.9	x
CCOC(=O)C1=C2NC(=O)c3ccccc3N2C(=O)C1	-0.7	52.4*	-1.0	47.6*	-29.4	43.4*	4.1
CN1CCC(N(C)C(=O)c2cc(-c3ccc(F)cc3)nc3ccccc23)CC1	x	-1.6	x	x	x	x	x
Clc1ccc(C2Nc3cccc4cccc(c34)N2)cc1Cl	x	3.7	x	21.2	x	31.4	x
COCCNC(=O)c1c(N)n(CCC2=CCCCC2)c2nc3ccccc3nc12	8.6	38.1*	0.0	49.7*	-10.2	52.3*	20.9

Screens from PubChem BioAssay.
